Data: PubChem BioAssay (Tox21)
Results filed as inconclusive are left out. A call without a number means that no potency is given here. Calls of active or inactive are those of the source. Unless noted, calls come from the whole dose curve.

Assays:
[1] = Nuclear factor erythroid 2-related factor 2/antioxidant responsive element (Nrf2/ARE) small molecule agonists: qHTS cell viability counter screen in human keratinocytes (AID 1919968; active = well fitted curve in the direction sought with a large enough effect in the repeat runs; an effect the other way counts as inactive or inconclusive; note: nearly all actives have a fitted effect of over 55% in size)
Method in brief: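 In human HaCaT keratinocytes stably expressing an ARE-driven luciferase, compound exposure lasted 23 h at 37 C under 5% CO2. Viable cells are quantified with a protease-based fluorogenic reagent (CellTiter-Fluor) read 1 h after addition.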

[2] = Nuclear factor erythroid 2-related factor 2/antioxidant responsive element (Nrf2/ARE) small molecule agonists: luciferase reporter gene qHTS assay in human keratinocytes (AID 1919969); note: nearly all actives have a fitted effect of over 35% in size; note: potency is the fitted concentration of half-maximal effect
[3] = molecular target: Gonadotropin-releasing hormone receptor (Homo sapiens) (UniProt P30968); assay: Human gonadotropin-releasing hormone receptor (GnRHR) small molecule agonists, calcium flux assay in GnRHR-HEK293 cells (AID 1920063); note: nearly all actives have a fitted effect of over 35% in size; note: potency is the fitted concentration of half-maximal effect
Chain of Gonadotropin-releasing hormone receptor (Homo sapiens) (P30968 whole entry, looked up): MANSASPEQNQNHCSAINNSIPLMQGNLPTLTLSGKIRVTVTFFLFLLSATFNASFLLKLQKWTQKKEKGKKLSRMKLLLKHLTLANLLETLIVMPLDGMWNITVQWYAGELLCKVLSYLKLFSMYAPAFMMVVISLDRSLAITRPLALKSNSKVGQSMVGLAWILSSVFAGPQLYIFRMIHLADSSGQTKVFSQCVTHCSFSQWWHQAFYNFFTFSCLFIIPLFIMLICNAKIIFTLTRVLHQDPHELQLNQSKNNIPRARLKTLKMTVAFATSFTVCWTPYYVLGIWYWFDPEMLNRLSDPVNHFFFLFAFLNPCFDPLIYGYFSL
Method in brief: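 Intracellular calcium rise is the read-out: engineered human GnRHR HEK293 cells, dye-loaded, are exposed to DMSO-dissolved compounds and fluorescence at Ex/Em 480/540 is tracked for 3 min.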

[4] = molecular target: KiSS-1 receptor (Homo sapiens) (UniProt Q969F8); assay: Human kisspeptin (KISS1R) small molecule agonists, calcium flux assay in KISS1R-HEK293 cells (AID 1920064; active = well fitted curve in the direction sought with a large enough effect in the repeat runs; an effect the other way counts as inactive or inconclusive)
Chain of KiSS-1 receptor (Homo sapiens) (Q969F8 whole entry, looked up): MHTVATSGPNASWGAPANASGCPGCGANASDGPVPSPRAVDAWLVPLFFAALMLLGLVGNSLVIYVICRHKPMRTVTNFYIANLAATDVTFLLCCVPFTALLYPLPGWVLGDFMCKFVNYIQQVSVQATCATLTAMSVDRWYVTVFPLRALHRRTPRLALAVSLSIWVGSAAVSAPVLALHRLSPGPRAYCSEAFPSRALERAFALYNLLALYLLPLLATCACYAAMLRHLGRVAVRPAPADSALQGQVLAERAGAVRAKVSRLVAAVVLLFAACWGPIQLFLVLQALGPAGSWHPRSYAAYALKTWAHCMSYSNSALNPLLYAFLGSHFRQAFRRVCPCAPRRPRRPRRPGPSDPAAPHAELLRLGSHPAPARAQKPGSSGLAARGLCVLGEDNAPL
Method in brief: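 Concentration-response testing used 15 concentrations in triplicate on human KISS1R-expressing HEK293 cells. Calcium-dependent fluorescence (Ex/Em 480/540) was followed kinetically for 3 min after compound transfer.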

[5] = G protein-coupled receptor (GPCR) small molecule agonists, calcium flux assay: HEK293 wild type cell line counter screen (AID 1920065)
Method in brief: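 Fluorescence intensity signals activation. After overnight (18 h) culture and a 1 h calcium dye load at 37 C, compounds are added by pin tool and the plate read at 480/540 nm for 3 min in 1 s steps.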

[6] = p53 small molecule agonists, cell-based qHTS assay with human liver microsomes: qHTS cell viability counter screen (AID 1963579); note: nearly all actives have a fitted effect of over 45% in size
Method in brief: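 Tox21 library compounds, delivered from DMSO stocks, were tested on p53RE-bla cells together with 0.5 mg/mL human liver microsomes and 0.5 mg/mL NADPH (final) over 16 h at 37 C; CellTiter-Glo luminescence served as the cytotoxicity measure.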

[7] = p53 small molecule agonists, cell-based qHTS assay with rat liver microsomes: qHTS cell viability counter screen (AID 1963580); note: nearly all actives have a fitted effect of over 45% in size
Method in brief: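 Counter screen for cytotoxicity under metabolic activation: rat liver microsomes and NADPH, 0.5 mg/mL final each, added with compounds to p53RE-bla HCT-116 cells; 16 h at 37 C, then ATP luminescence read.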

[8] = p53 small molecule agonists, cell-based qHTS assay: qHTS cell viability counter screen (AID 1963581); note: nearly all actives have a fitted effect of over 45% in size
Method in brief: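 Luminescence from CellTiter-Glo, reflecting ATP content, serves as the cytotoxicity measure; it is taken after the 2 h reporter substrate step in HCT-116 p53RE-bla cells dosed for 16 h at 37 C.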

[9] = molecular target: 5-hydroxytryptamine receptor 2A (Homo sapiens) (UniProt P28223); assay: 5-hydroxytryptamine receptor 2A (HTR2A) small molecule antagonists, cell-based qHTS assay (AID 1963586); note: nearly all actives have a fitted effect of over 45% in size
Chain of 5-hydroxytryptamine receptor 2A (Homo sapiens) (P28223 whole entry, looked up): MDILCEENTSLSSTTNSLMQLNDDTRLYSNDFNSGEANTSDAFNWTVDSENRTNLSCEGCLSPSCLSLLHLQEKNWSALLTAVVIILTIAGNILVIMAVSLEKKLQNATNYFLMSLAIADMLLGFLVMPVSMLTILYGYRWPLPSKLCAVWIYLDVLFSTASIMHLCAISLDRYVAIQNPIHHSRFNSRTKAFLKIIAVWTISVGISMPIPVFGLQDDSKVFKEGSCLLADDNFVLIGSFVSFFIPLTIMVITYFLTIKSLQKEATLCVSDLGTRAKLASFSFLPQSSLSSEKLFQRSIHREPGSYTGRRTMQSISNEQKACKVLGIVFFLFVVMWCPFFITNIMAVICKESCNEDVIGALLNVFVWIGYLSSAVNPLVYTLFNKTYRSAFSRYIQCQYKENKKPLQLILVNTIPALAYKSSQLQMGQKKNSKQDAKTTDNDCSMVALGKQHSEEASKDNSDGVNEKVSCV
Method in brief: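 CHO cells stably expressing human HTR2A were plated for 18 h at 37 C, then loaded with calcium dye for 1 h. Compounds were preincubated 5 min at room temperature before DOI (4 nM solution) was added. Kinetic fluorescence was read for 3 min.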

[10] = molecular target: 5-hydroxytryptamine receptor 2A (Homo sapiens) (UniProt P28223); assay: 5-hydroxytryptamine receptor 2A (HTR2A) small molecule agonists, cell-based qHTS assay (AID 1963587); note: nearly all actives have a fitted effect of over 30% in size
Method in brief: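 HTR2A-CHO cells, plated 18 h at 37 C/5% CO2, dye-loaded 1 h at 37 C; compounds in DMSO added by pin tool (agonist mode). Intracellular calcium flux read as kinetic fluorescence on FDSS over 2 min at 1 s intervals.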

[11] = molecular target: Muscarinic acetylcholine receptor M1 (Homo sapiens) (UniProt P11229); assay: Cholinergic receptor muscarinic 1 (CHRM1) small molecule antagonists, cell-based qHTS assay (AID 1963588); note: nearly all actives have a fitted effect of over 40% in size
Chain of Muscarinic acetylcholine receptor M1 (Homo sapiens) (P11229 whole entry, looked up): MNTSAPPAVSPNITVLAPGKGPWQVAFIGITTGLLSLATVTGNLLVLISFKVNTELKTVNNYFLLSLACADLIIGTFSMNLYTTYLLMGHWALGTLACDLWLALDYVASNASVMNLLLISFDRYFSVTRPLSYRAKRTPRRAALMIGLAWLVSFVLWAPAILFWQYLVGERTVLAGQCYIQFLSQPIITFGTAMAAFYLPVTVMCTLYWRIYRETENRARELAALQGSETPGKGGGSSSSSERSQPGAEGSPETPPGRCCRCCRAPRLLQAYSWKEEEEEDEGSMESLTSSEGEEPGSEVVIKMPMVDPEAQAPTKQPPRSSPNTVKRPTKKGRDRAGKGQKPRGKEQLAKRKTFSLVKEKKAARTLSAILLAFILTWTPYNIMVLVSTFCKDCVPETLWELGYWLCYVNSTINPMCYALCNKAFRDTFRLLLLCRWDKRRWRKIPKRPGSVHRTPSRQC
Method in brief: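 Compounds were tested at 15 concentrations in three independent runs. Dye-loaded CHRM1-CHO cells were exposed 5 min at room temperature before stimulation by acetylcholine added at 50nM. Intracellular calcium was read kinetically on FDSS for 3 min.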

[12] = cAMP Responsive Elements (CRE) small molecule agonists, cell-based qHTS assay (AID 1963590)
Method in brief: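 Compound exposure lasted 3 h at 37 C/5% CO2 in CRE-bla HEK 293T cells grown in assay medium with 10% dialyzed FBS and 25 mM HEPES. Reporter signal came from LiveBLAzer B/G FRET substrate, 2 h, room temperature.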

[13] = molecular target: Beta-2 adrenergic receptor (Homo sapiens) (UniProt P07550); assay: Adrenergic beta2 receptor (ADRB2) small molecule antagonists, cell-based qHTS assay (AID 1963592); note: series mostly up to about 92 µM; nearly all actives have a fitted effect of over 50% in size
Chain of Beta-2 adrenergic receptor (Homo sapiens) (P07550 whole entry, looked up): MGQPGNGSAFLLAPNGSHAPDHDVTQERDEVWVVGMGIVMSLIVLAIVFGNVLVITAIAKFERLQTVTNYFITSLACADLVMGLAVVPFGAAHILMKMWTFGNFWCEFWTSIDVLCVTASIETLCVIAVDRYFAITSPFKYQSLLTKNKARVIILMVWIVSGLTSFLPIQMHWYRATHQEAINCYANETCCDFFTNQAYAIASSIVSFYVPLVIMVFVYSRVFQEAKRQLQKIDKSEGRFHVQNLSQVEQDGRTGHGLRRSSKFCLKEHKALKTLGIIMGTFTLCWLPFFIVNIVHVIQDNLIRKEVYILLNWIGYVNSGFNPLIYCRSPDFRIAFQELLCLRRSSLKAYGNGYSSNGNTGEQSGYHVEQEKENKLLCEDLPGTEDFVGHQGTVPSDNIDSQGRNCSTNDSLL
Method in brief: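 Assay format: CHO-ADRB2 cells, 18-20hr seeding at 37C/5% CO2, then compound plus 1nM isoproterenol agonist mix for 0.5hr RT. Homogeneous time-resolved fluorescence cAMP detection after 1hr, expressed as 665/615 nm ratio.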

[14] = molecular target: Beta-2 adrenergic receptor (Homo sapiens) (UniProt P07550); assay: Adrenergic beta2 receptor (ADRB2) small molecule agonists, cell-based qHTS assay (AID 1963593);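 note: CHO cells stably overexpressing human ADRB2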
Method in brief: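 CHO cells stably over-expressing ADRB2 were plated overnight at 37C, then dosed with compounds plus a stimulation mix containing 100uM IBMX and 25uM Ro-20-1724 for 0.5hr at room temperature. cAMP was measured by HTRF competition, 1hr.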

[15] = molecular target: D(2) dopamine receptor (Homo sapiens) (UniProt P14416); assay: Dopamine D2 receptor (DRD2) small molecule antagonists, cell-based qHTS assay (AID 1963595; active = well fitted inhibition curve with a large enough effect in the signal ratio in the repeat runs, with a control signal flat; the % refers to the signal ratio)
Chain of D(2) dopamine receptor (Homo sapiens) (P14416 whole entry, looked up): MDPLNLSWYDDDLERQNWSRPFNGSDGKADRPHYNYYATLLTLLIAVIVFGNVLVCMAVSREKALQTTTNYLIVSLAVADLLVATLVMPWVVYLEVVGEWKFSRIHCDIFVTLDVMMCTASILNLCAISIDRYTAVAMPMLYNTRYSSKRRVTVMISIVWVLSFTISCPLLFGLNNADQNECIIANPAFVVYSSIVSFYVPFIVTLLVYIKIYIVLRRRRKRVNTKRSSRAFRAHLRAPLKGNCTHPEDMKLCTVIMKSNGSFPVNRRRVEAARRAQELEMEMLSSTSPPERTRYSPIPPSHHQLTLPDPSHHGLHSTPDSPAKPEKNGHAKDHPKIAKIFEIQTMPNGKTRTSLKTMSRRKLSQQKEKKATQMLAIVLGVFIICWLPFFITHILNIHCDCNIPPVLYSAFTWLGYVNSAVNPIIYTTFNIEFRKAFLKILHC
Method in brief: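 HEK293 cells stably expressing DRD2 were preincubated with 0.1 mM Ro20-1724, then with compound for 10 min at room temperature. Cells were stimulated with 200 nM NKH477 plus 12 nM quinpirole for 30 min, and cAMP was read by HTRF.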

[16] = cAMP Responsive Elements (CRE) small molecule antagonists, cell-based qHTS assay (AID 1963591; active = well fitted inhibition curve with a large enough effect in the signal ratio in the repeat runs, not every such curve was filed as active; the % refers to the signal ratio)
Method in brief: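 Stimulation used NKH477 at a final 0.25 uM for 3 h in compound-treated CRE-bla HEK293T cells, seeded 18 h beforehand. Reporter activity was measured with LiveBLAzer B/G FRET substrate after 2 h at room temperature.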

[17] = molecular target: D(2) dopamine receptor (Homo sapiens) (UniProt P14416); assay: Dopamine D2 receptor (DRD2) small molecule agonists, cell-based qHTS assay (AID 1963594); note: nearly all actives have a fitted effect of over 35% in size
Method in brief: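 HEK293 cells stably expressing DRD2 were cultured 24 h at 37 C, then given Ro20-1724 (0.1 mM final) and compounds for 10 min at room temperature. NKH477 (200nM) was then added for 30 min. cAMP was read by HTRF.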

[18] = molecular target: Muscarinic acetylcholine receptor M1 (Homo sapiens) (UniProt P11229); assay: Cholinergic receptor muscarinic 1 (CHRM1) small molecule agonists, cell-based qHTS assay (AID 1963589); note: nearly all actives have a fitted effect of over 35% in size
Method in brief: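 Fluorescent calcium dye reports M1 activation in stably transfected CHO cells. Compounds, 15 concentrations, added after 1 h dye loading at 37 C; kinetic reading at 1 sec intervals.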

SMILES	Potency [1]	Potency [2]	Potency [3]	Potency [4]	Potency [5]	Potency [6]	Potency [7]	Potency [8]	Potency [9]	Potency [10]	Potency [11]	Potency [12]	Potency [13]	Potency [14]	Potency [15]	Potency [16]	Potency [17]	Potency [18]
[O-][Cl+3]([O-])([O-])O	inactive	inactive	inactive	inactive	inactive	inactive	inactive	inactive	inactive	inactive	inactive	inactive	inactive	inactive	inactive	–	–	–
COC(=O)C1=CCCN(C)C1	inactive	inactive	1.07 µM (active)	inactive	inactive	inactive	inactive	inactive	inactive	inactive	–	inactive	inactive	inactive	inactive	inactive	inactive	–
ClCCCCBr	inactive	inactive	inactive	inactive	inactive	inactive	inactive	inactive	–	inactive	inactive	inactive	inactive	inactive	–	–	inactive	inactive
Nc1ccc([N+](=O)[O-])cc1[N+](=O)[O-]	inactive	inactive	inactive	inactive	inactive	inactive	inactive	inactive	–	inactive	inactive	inactive	inactive	–	inactive	–	–	inactive
Cc1ccc(OP(=O)(Oc2ccccc2)Oc2ccccc2)cc1	inactive	inactive	inactive	inactive	inactive	inactive	inactive	inactive	inactive	–	inactive	–	inactive	–	inactive	inactive	–	inactive
CN(C)C1CSSSC1	inactive	61.1 µM (active)	inactive	inactive	inactive	inactive	inactive	inactive	–	inactive	inactive	inactive	inactive	inactive	inactive	–	inactive	inactive
